Laboratory results as given in ChEMBL document CHEMBL3988442, “University of Dundee, Small-Polar-MMV Screening Library” (2021).

The compounds below were run against T1, Aspartate--tRNA(Asp/Asn) ligase (Mycobacterium tuberculosis (strain ATCC 25618 / H37Rv)) (UniProt P9WFW3) (assay: Assay for Asp RNA synthetase-1 from Mycobacterium tuberculosis). Details: 30 µM.
T1 sequence (whole entry): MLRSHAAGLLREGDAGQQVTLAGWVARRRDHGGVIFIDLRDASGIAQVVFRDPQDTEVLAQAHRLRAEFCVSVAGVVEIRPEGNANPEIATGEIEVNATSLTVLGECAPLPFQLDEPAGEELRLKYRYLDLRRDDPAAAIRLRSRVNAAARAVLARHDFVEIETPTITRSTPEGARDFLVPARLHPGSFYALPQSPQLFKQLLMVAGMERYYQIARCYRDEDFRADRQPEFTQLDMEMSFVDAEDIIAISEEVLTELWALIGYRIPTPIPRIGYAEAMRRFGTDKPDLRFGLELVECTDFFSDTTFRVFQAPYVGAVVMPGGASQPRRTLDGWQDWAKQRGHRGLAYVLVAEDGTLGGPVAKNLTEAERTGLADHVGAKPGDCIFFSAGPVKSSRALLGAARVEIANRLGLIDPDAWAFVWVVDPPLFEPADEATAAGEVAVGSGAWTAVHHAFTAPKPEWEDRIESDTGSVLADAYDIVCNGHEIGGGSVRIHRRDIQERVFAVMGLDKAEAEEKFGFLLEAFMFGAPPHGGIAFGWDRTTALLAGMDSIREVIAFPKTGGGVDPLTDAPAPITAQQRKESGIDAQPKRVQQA
Assay type: functional
Set-up: scale not given: direction of the effect not stated beside the values

Compound | Percent Effect [%]
FC(F)(F)Cn1ccnc1CN1CCCC1c1noc(C2CC2)n1 (stereo unspecified) | 11.5
CCOCCCNC(=O)c1nn(CC)cc1Cl | -5.87
O=C1CC2(CCCNC2)C(=O)N1Cc1ccc(F)cc1 (stereo unspecified) | 3.3
Cc1ccc(C(=O)N2C[C@@H]3COC[C@]3(COc3cccnc3)C2)cn1 | 2.55
CC(C)Oc1ncccc1CNC(=O)N1CCC1c1ccccc1 (stereo unspecified) | 0.589
CCOCC1CN(S(C)(=O)=O)Cc2ncn(CC3CC3)c21 (stereo unspecified) | -0.663
CCc1cc(C(F)(F)F)c2c(C)nn(CC(=O)O)c2n1 | -5.37
COCCN1CCC(CN(CC2CCCO2)C(=O)CCNC(C)=O)CC1 (stereo unspecified) | -0.167
CN(C)S(=O)(=O)N1CCN(c2ccnc(N3CCCC3)n2)CC1 | -2.66
Cc1ccc(S(=O)(=O)NC2CC2)cc1C | -2.59
O=C(c1cccc(Cn2ccnc2)c1)N1CCCC(n2ccnc2)C1 (stereo unspecified) | -0.874
CC(C)(C)n1ncc2c1NC(=O)CC2c1ccc(OCC(N)=O)cc1 (stereo unspecified) | -2.88
O=C(COCc1ccccc1Cl)N1CCCC(n2cccn2)C1 (stereo unspecified) | -1.04
CCCc1nnsc1C(=O)NCC1CCN(c2ccccn2)CC1 | -7.59
Cc1nc(CN(Cc2ccccc2)C2CCS(=O)(=O)C2)oc1C (stereo unspecified) | -0.478
Cc1occc1C(=O)N1CCO[C@H]2[C@@H](Oc3ccccn3)CC[C@@H]21 | -0.28
COc1ccc(NC(C)C(=O)NCCc2cccs2)cc1F (stereo unspecified) | 7.04
CN(Cc1ccsc1)C(=O)c1cccc(F)c1 | -5.62
COc1ccc(CNCc2c(C)nn(C)c2N2CCOCC2)cc1 | -0.115
CS(=O)(=O)c1ccccc1C(=O)NCCCN1CCc2ccccc2C1 | -6.45

What follows are compounds tested against Shiga toxin 2 (Escherichia coli O157:H7) (UniProt P09385+P09386) (assay: E. coli 0.157:H7 Shiga Toxin SOP - stx2 screening assay). Details: 30 µM.
Assay type: functional
Set-up: scale not given: direction of the effect not stated beside the values

Compound | Percent Effect [%]
Cn1cnnc1C1CCN(c2cncc(-n3cccn3)n2)CC1 | -33.6
Cc1cc(C)n(CC2CN(CC(=O)Nc3nncs3)CCO2)n1 (stereo unspecified) | 9.91
COc1ccc(C[C@H]2CN(C(=O)CN(C)C)CC[C@H]2OC)cc1 | -5.78
CC(C)(C)c1nc(CN2CCCC2CCc2ccccc2)no1 (stereo unspecified) | 14.9
Cc1cc2nc(SCC(=O)N3CCCC3)n(-c3ccccc3)c(=O)c2[nH]1 | -24.4
CCCc1nc(CN2CCOC(Cn3cncn3)C2)no1 (stereo unspecified) | -23.1
CCc1ccccc1CN1CC[C@@H](NC(=O)c2cccnc2)[C@H](O)C1 | -1.07
Cc1noc(C2CCCCN2C(=O)NC2CCCC2)n1 (stereo unspecified) | -14.7
CCCN1CCN(C(=O)C(C)n2cc(Br)cn2)CC1 (stereo unspecified) | -31.6
O=c1n(CCSCc2ccccc2F)nc2ccccn12 | 20.1
CC(=O)N1CCOCC2(CN(Cc3ccc(C)o3)CCO2)C1 (stereo unspecified) | -4.76
Cc1ccc(NC2CCN(C(=O)CN(C)C3CC3)CC2)nn1 | -2.23
CN(C)CCNC(=O)c1cnc2c(c1)nc(-c1ccccc1Cl)n2C | 5.62
Cc1cc(NC(=O)CN2CCCC2c2noc(C(C)C)n2)n(C)n1 (stereo unspecified) | 5.27
N#Cc1ncn(CCC(=O)Nc2c(Cl)cccc2Cl)n1 | -17.7
CCN1CCN(C(=O)c2cnn(-c3ccccc3Cl)c2)CC1 | 16.9
CCn1c(C(=O)N2CCN(C(=O)NC(C)C)CC2)cc2ccccc21 | 18.3
CC(C)c1nn(C)c(N2CCOCC2)c1CN[C@H](C)CO | 30.8

Compound | Percent Effect [%]
CN(C)c1ccc(CN(CCCn2ccnc2)Cc2c[nH]cn2)cc1 | -38.9
CCCc1noc(CCC(=O)N2CCCC2c2ccsc2)n1 (stereo unspecified) | 8.4
FC(F)(F)Cn1ccnc1CN1CCCC1c1noc(C2CC2)n1 (stereo unspecified) | -34
CCOCCCNC(=O)c1nn(CC)cc1Cl | -47.7
O=C1CC2(CCCNC2)C(=O)N1Cc1ccc(F)cc1 (stereo unspecified) | -4.45
Cc1ccc(C(=O)N2C[C@@H]3COC[C@]3(COc3cccnc3)C2)cn1 | -13.2
CC(C)Oc1ncccc1CNC(=O)N1CCC1c1ccccc1 (stereo unspecified) | -9.32
CCOCC1CN(S(C)(=O)=O)Cc2ncn(CC3CC3)c21 (stereo unspecified) | -6.21
CCc1cc(C(F)(F)F)c2c(C)nn(CC(=O)O)c2n1 | 14.6
COCCN1CCC(CN(CC2CCCO2)C(=O)CCNC(C)=O)CC1 (stereo unspecified) | -3.65
CN(C)S(=O)(=O)N1CCN(c2ccnc(N3CCCC3)n2)CC1 | -41.2
Cc1ccc(S(=O)(=O)NC2CC2)cc1C | -0.587
O=C(c1cccc(Cn2ccnc2)c1)N1CCCC(n2ccnc2)C1 (stereo unspecified) | -7.22
CC(C)(C)n1ncc2c1NC(=O)CC2c1ccc(OCC(N)=O)cc1 (stereo unspecified) | 21.3
O=C(COCc1ccccc1Cl)N1CCCC(n2cccn2)C1 (stereo unspecified) | 20
CCCc1nnsc1C(=O)NCC1CCN(c2ccccn2)CC1 | -0.668
Cc1nc(CN(Cc2ccccc2)C2CCS(=O)(=O)C2)oc1C (stereo unspecified) | 24.1
Cc1occc1C(=O)N1CCO[C@H]2[C@@H](Oc3ccccn3)CC[C@@H]21 | -16.2
